# Measured values as given in PubChem BioAssay (NCATS).
# Inconclusive results are not listed. Unmarked numbers belong to inactive results. The source made the active and inactive calls. Calls follow the shape of the dose curve; as a rule, active = well fitted inhibition curve with a large enough effect; inconclusive = small, poorly fitted or top-dose-only effect; inactive = flat fitted curve, though single readings scatter.
# Experiments:
# HEK293 = experiment: Cytotoxic Profiling of Annotated Libraries Using Quantitative High-Throughput Screening (AID 1296008); conditions: Five cell lines viability, CellTiter-Glo ATP luminescence, 48-72 h; max response: hits give low values; also: potency is read from the fitted curve at half-maximal effect; as to max response: % is scaled to controls: 0 for no effect and ±100 for the full control effect
# Summary of the method: (§1)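 Cells exposed to compounds for 48 or 72 hr at 37 degrees Celsius. Viability read as ATP-coupled luminescence with CellTiter-Glo after 10 min at room temperature.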
# HaCat [1] = experiment: as above; conditions: Five cell lines viability, CellTiter-Glo ATP luminescence, 48-72 h; max response: hits give low values
# Summary of the method: as §1
# NIH3T3 = experiment: as above; conditions: Five cell lines viability, CellTiter-Glo ATP luminescence, 48-72 h; max response: hits give low values
# Summary of the method: as §1
# HACAT [2] = experiment: qHTS assay to identify novel small-molecules to repurpose for Merkel cell carcinoma treatment (AID 1296009); conditions: MCC and control cell lines, CellTiter-Glo viability, 72 h; at 44.8 µM (top of the series) unless noted
# Summary of the method: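 Cells were treated for 72 hr at 37 degree celsius with compounds in 8- or 11-point dose response. Viability was read by CellTiter-Glo luminescence, normalized to no-cell (cytotoxicity) and DMSO controls.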
# KB-3-1 = experiment: Cytotoxic Profiling of Annotated Libraries Using Quantitative High-Throughput Screening (AID 1296008); conditions: Five cell lines viability, CellTiter-Glo ATP luminescence, 48-72 h; max response: hits give low values; also: potency is read from the fitted curve at half-maximal effect; as to max response: % is scaled to controls: 0 for no effect and ±100 for the full control effect
# Summary of the method: as §1
# Also: nearly all actives have a fitted effect of over 60% in size.
smiles,measurement,setting,value
C/C(=N\N=C(N)N)c1cc(NC(=O)CCCCCCCCC(=O)Nc2cc(/C(C)=N/N=C(N)N)cc(/C(C)=N/N=C(N)N)c2)cc(/C(C)=N/N=C(N)N)c1,Potency,HEK293,7.31 µM (active)
same,outcome,HaCat [1],inactive
same,max response,NIH3T3,0.565%
same,outcome,HACAT [2],inactive
O=C(O)c1ccc(N2C(=O)/C(=C/c3ccc(-c4ccc([N+](=O)[O-])cc4)o3)C=C2c2ccccc2)cc1,max response,HEK293,-3.48%
same,outcome,HaCat [1],inactive
same,outcome,HACAT [2],inactive
CCCC(CCC)C(=O)Nc1ccn([C@@H]2O[C@H](CO)[C@@H](O)C2(F)F)c(=O)n1,Potency,HEK293,6.51 µM (active)
same,Potency,NIH3T3,4.11 µM (active)
COc1cccc(-c2cn(-c3ccc(CCN4CCC(O)CC4)cc3)c3ncnc(N)c23)c1,Potency,HEK293,8.2 µM (active)
same,Potency,HaCat [1],5.17 µM (active)
same,Potency,NIH3T3,1.3 µM (active)
CCc1ccccc1OC[C@@H](O)CN[C@H]1CCCc2ccccc21,Potency,HEK293,23.1 µM (active)
same,outcome,HaCat [1],inactive
same,max response,NIH3T3,-24.4%
same,outcome,HACAT [2],inactive
CC(=O)C1(C)CCC2C3C=C(C)C4=CC(=O)CCC4(C)C3CCC21C (stereo not drawn),Potency,HEK293,10.3 µM (active)
same,max response,HaCat [1],-54.8%
same,max response,NIH3T3,-16.2%
CC(=O)O[C@H]1C[C@H](OC(C)=O)[C@]2(C)[C@H](CC[C@@]34O[C@@H]3C3=C(C)C(=O)O[C@@H]3C[C@H]42)C1(C)C,Potency,HEK293,5.63 µM (active)
same,outcome,HaCat [1],inactive
same,max response,NIH3T3,-18%
same,outcome,HACAT [2],inactive [at 17.4 µM]
C=C1C(=O)O[C@@H]2/C=C(\CO)CC/C=C(/C=O)C[C@@H](O)[C@@H]12,Potency,HEK293,8.2 µM (active)
same,Potency,HaCat [1],18.4 µM (active)
same,Potency,NIH3T3,16.4 µM (active)
C=C1CO[C@@]2(O[C@H]3CC4C5CC=C6C[C@@H](O)C[C@@H](O[C@@H]7OC[C@H](O)[C@H](O[C@@H]8OC[C@@H](O)[C@H](O)[C@H]8O)[C@H]7O[C@@H]7O[C@@H](C)[C@H](OC(C)=O)[C@@H](OC(C)=O)[C@H]7OC(C)=O)[C@]6(C)C5CC[C@]4(C)[C@@H]3[C@@H]2C)[C@@H](O)[C@H]1OC1OC(C)C(O)C(O)C1O (stereo partly drawn),max response,HEK293,-19.9%
same,outcome,HaCat [1],inactive
same,outcome,NIH3T3,inactive
same,outcome,HACAT [2],inactive [at 9.27 µM]
O=C(Nc1ccc(-c2ccnc(Nc3ccc(N4CCOCC4)cc3)n2)cc1)C1CCCN1 (stereo not drawn),Potency,HEK293,6.51 µM (active)
same,outcome,HaCat [1],inactive
same,outcome,HACAT [2],inactive
C=C(NC(=O)C(=C)NC(=O)c1csc(C2=NC3c4csc(n4)C4NC(=O)c5csc(n5)C(C(C)(O)C(C)O)NC(=O)C5CSC(=N5)/C(=C/C)NC(=O)C(C(C)O)NC(=O)c5csc(n5)C3(CC2)NC(=O)C(C)NC(=O)C(=C)NC(=O)C(C)NC(=O)C(C(C)CC)NC2C=Cc3c(C(C)O)cc(nc3C2O)C(=O)OC4C)n1)C(N)=O (stereo not drawn),Potency,HEK293,1.16 µM (active)
same,Potency,NIH3T3,4.61 µM (active)
O=C(Nc1ccccc1)N1CCC(Cc2cnc3ccccc3c2)CC1,max response,HEK293,-99.9%
same,max response,HaCat [1],-1.9%
same,max response,NIH3T3,2.45%
CC(=O)NC(C(=O)O[C@H]1CCC(C)(C)[C@@H]2CC=C3C(=O)OCC3(O)[C@@]12C)C(C)C (stereo partly drawn),max response,HEK293,-20.5%
same,max response,HaCat [1],3.16%
same,outcome,NIH3T3,inactive
CCCc1cc2c(N3CCN(C4=NCC(C)(C)S4)CC3)ncnc2s1,Potency,HEK293,5.8 µM (active)
same,outcome,HaCat [1],inactive
same,outcome,HACAT [2],inactive
CNC(=O)COC(=O)N1CCC(CCc2ccc(Cl)cc2)CC1,Potency,HEK293,14.6 µM (active)
same,outcome,HaCat [1],inactive
same,max response,NIH3T3,-13%
same,outcome,HACAT [2],inactive
c1cc(NCCc2c[nH]c3ccccc23)cc(Nc2ccncc2)c1,max response,HEK293,-111%
same,outcome,HaCat [1],inactive
same,max response,NIH3T3,-50.3%
same,outcome,HACAT [2],inactive
Fc1ccc(-n2cc(CCCCN3CCC4(CC3)OCc3ccccc34)c3ccccc32)cc1,Potency,HEK293,18.4 µM (active)
same,Potency,NIH3T3,16.4 µM (active)
C#Cc1cccc(Nc2nc3cc(C(=O)O)ccc3c3cncnc23)c1,Potency,HEK293,16.4 µM (active)
same,Potency,HaCat [1],7.31 µM (active)
same,max response,NIH3T3,-50.8%
O=C(Nc1ccc(CN2CCOCC2)cc1)c1ccc(-c2cccc(Cl)c2)o1,Potency,HEK293,9.2 µM (active)
same,max response,HaCat [1],-23.4%
same,max response,NIH3T3,1.97%
Cc1nc2ccc(-n3ncc(C(=O)c4cc5ccccc5[nH]4)c3N)cc2[nH]1,Potency,HEK293,5.8 µM (active)
same,max response,HaCat [1],-16.7%
same,Potency,NIH3T3,9.2 µM (active)
COC(=O)N1CC2(CC2)C[C@H](C(=O)NO)[C@H]1C(=O)N1CCN(c2ccccc2)CC1,Potency,HEK293,23.4 µM (active)
same,Potency,HaCat [1],26.3 µM (active)
same,outcome,NIH3T3,inactive
CCC1C(=O)N(C)c2cnc(Nc3ccc(C(=O)NC4CCN(C)CC4)cc3OC)nc2N1C1CCCC1 (stereo not drawn),max response,HEK293,-124%
same,Potency,NIH3T3,7.31 µM (active)
CC#C[C@@H](CC(=O)O)c1ccc(OCc2cccc(-c3ccc(C(F)(F)F)cc3)c2)cc1,max response,HaCat [1],-75.8%
same,max response,KB-3-1,-14.7%
Cn1cc(-c2cnn3c(N)c(Br)c([C@@H]4CCCNC4)nc23)cn1,Potency,HEK293,1.16 µM (active)
same,Potency,NIH3T3,2.06 µM (active)
Clc1ccc(Nc2nc3ccccc3c3nc(C4CCCCC4)[nH]c23)cc1Cl,Potency,HEK293,11.6 µM (active)
same,Potency,NIH3T3,20.6 µM (active)
O=C(Nc1nc2cc(C(F)(F)F)cc(NC3CC3)n2n1)c1cccnc1,Potency,HaCat [1],4.61 µM (active)
same,Potency,KB-3-1,5.8 µM (active)
CN(C)C(=O)NC1(c2ccccc2)CCN(CCC[C@]2(c3ccc(Cl)c(Cl)c3)CCCN(C(=O)c3ccccc3)C2)CC1,Potency,HEK293,16.4 µM (active)
same,Potency,NIH3T3,20.6 µM (active)
